PubChem BioAssay (EPA / NIEHS)
Inconclusive results are not listed. Calls of active or inactive are those of the source. Rule for the calls: active = hit-call score of the fitted dose curve at least 0.9, where 1 is the maximum; inconclusive = response in the unintended direction; inactive = score below 0.9.

What follows are compounds tested against human Vitamin D Receptor (VDR), VDR (gene 7421) (UniProt P11473) (assay: ATG_VDR_TRANS: Attagene TRANS-FACTORIAL HepG2 Assay for human Vitamin D Receptor (VDR) (AID 2283022)).
How it was run: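 RT-PCR/capillary electrophoresis read-out of reporter mRNA induction in transiently transfected HepG2; 24 h dosing; chimeric NR-Gal4 (TRANS format); gain-of-signal fit against DMSO baseline.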

Sequence of human Vitamin D Receptor (VDR), VDR (gene 7421) (P11473 whole entry, looked up, the tested form may be a part): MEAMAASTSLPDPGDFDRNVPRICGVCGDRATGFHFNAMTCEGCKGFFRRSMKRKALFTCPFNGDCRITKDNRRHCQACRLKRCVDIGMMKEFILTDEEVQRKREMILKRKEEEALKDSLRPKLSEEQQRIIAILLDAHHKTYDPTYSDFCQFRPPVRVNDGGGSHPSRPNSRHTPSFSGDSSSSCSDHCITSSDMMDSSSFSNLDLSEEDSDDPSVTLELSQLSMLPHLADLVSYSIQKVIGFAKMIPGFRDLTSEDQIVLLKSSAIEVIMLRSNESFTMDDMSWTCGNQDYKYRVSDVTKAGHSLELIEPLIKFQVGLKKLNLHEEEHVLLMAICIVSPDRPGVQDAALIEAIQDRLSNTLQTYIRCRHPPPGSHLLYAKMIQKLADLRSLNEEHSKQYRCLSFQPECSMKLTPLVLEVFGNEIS

outcome, inactive:
COc1ccc(NC(=O)CC(C)=O)cc1
O=S(=O)(O)c1cccc2c(S(=O)(=O)O)cccc12
CNCCCC12CCC(c3ccccc31)c1ccccc12
CC(C)=CCCC(C)=CCCC(C)=CCO
C[C@]12CC[C@H]3[C@@H](CCC4=CC(=O)CC[C@@]43C)[C@@H]1CC[C@@H]2C(=O)CO
CC1(C)OC[C@@H]2O[C@@]3(C(=O)O)OC(C)(C)O[C@H]3[C@@H]2O1
O=C(COc1ccc(Cl)cc1)N1CCN(Cc2ccc3c(c2)OCO3)CC1
O=Cc1ccc(F)cc1
CC(C)(C)C(=O)c1ccccc1
Cc1c(N(C)C)c(=O)n(-c2ccccc2)n1C
OCCN1CCNCC1
Cc1ccc2ccccc2n1
C=O
Nc1ccc(F)c([N+](=O)[O-])c1
Cc1ccc2sc3cccc(C)c3c2c1
COc1ccc(OC)c(OC)c1
Clc1ccc(Cl)c(Cl)c1Cl
CCN(CC)c1ccc(C(=C2C=CC(=[N+](CC)CC)C=C2)c2ccc(S(=O)(=O)O)cc2S(=O)(=O)[O-])cc1
O=c1oc(=O)c2cc3c(=O)oc(=O)c3cc12
CCOC(=O)c1ccccc1OC
COCCOCCOCCOCCOCCO
CCCC(=O)C(C)=O
COc1nc(C)nc(N)n1
O=C(O)c1snc(Cl)c1Cl
CCCCCCCCC
CC(=O)Nc1ccc(C)cc1C
OCCOCCOCCOCCO
COC(=O)Cc1cccc2ccccc12
O=C(O)CCCCC1CCSS1 (centres undefined)
CC(O)C(C)O (centres undefined)
OCCOc1cccc(OCCO)c1
CCCC1CCC(=O)O1 (centres undefined)
CCCCO
CC(C)C1CCC(O)CC1 (centres undefined)
CC1=CCC2C(C1)C2(C)C (centres undefined)
N#Cc1nc(Cl)c(Cl)c(Cl)c1Cl
CC(C=O)Cc1ccc(C(C)C)cc1 (centres undefined)
O=C(Oc1ccccc1)c1ccc(O)cc1
CCN(CC)c1ccc2c(-c3ccccc3C(=O)O)c3ccc(=[N+](CC)CC)cc-3oc2c1
